In experiment [1] the target is Acetylcholinesterase (Homo sapiens) (UniProt P22303). Description: Acetylcholinesterase (AChE) small molecule antagonists: colormetric cell-based qHTS assay (AID 1347395). Also: nearly all actives have a fitted effect of over 30% in size. An outline of the steps:
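SH-SY5Y cells attached overnight, exposed to compound 30 min at 37 C, then given DTNB/acetylthiocholine; after 90 min at 37 C, colorimetric thiocholine read gives cellular AChE activity.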
On the technique in general: In qHTS, concentration-response curves come from the screen itself.

The target is the same in experiment [2]. The experiment is described as follows: Acetylcholinesterase (AChE) small molecule antagonists: enzyme-based qHTS assay (AID 1347397). Also: nearly all actives have a fitted effect of over 55% in size. As to conditions: Potency: AChE enzyme activity inhibition; outcome: AChE enzyme activity inhibition. The method, boiled down:
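Absorbance-based detection of thiocholine with DTNB served as the read-out. Recombinant human AChE was exposed to compound for 30 min at RT before a 10 min RT incubation with acetylthiocholine.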

Experiment [3] has the same target. Description: Acetylcholinesterase (AChE) small molecule antagonists: fluorescence cell-based qHTS assay (AID 1347398). Also: nearly all actives have a fitted effect of over 50% in size. As to conditions: Potency: AChE activity; outcome: AChE activity. An outline of the steps: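 Fluorimetric cell-based assay: intact SH-SY5Y cells, 30 min compound preincubation at 37 C, acetylthiocholine substrate with thiol probe Thiolite Green, 40 min RT development, fluorescence 490/520 nm.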

The target is the same in experiment [4]. Description: Acetylcholinesterase (AChE) small molecule antagonists: enzyme-based qHTS assay with human liver microsomes (AID 1347399). Also: nearly all actives have a fitted effect of over 60% in size. To be noted: Potency: qHTS inhibition; outcome: qHTS inhibition. The method, boiled down:
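Recombinant human AChE (50 mU/mL in the enzyme mix) and human liver microsomes (0.25 mg/mL final) were preincubated with compound and NADPH (0.25 mg/mL final) for 30 min at 37 C. Acetylthiocholine/DTNB was then added; thiocholine was read colorimetrically after 10 min at room temperature.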

Each structure is given as a SMILES string. “And” between values parts separate entries of the source, which are not always exact repeats. Equal entries are not always repeated. Results filed as inconclusive are left out. Some compounds were tested as several samples or in several runs, with calls that do not always agree. The source made the active and inactive calls. Calls follow the shape of the full dose curve.
% is scaled to controls: 0 for no effect and ±100 for the full control effect; potency is read from the fitted curve at half-maximal effect.

Sequence of Acetylcholinesterase (Homo sapiens) (P22303 whole entry, looked up): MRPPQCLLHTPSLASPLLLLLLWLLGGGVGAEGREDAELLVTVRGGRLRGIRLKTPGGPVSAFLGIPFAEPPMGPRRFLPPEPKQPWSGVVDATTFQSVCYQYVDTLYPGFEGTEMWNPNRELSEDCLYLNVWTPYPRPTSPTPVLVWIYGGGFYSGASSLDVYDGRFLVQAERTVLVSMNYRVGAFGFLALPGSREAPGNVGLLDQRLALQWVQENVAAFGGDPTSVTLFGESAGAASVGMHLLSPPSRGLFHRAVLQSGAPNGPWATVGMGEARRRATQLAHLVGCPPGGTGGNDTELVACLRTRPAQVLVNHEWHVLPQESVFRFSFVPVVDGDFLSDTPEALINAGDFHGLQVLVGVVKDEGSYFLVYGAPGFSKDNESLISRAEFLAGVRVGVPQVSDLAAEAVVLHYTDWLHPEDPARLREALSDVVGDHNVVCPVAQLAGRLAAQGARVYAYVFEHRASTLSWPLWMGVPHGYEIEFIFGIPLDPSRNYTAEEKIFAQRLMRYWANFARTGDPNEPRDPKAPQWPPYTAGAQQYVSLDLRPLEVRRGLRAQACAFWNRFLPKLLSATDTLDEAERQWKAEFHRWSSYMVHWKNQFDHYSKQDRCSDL

With `CNc1c2c(nn1C)CCCC2`, the Potency result in experiment [1], in experiment [2], in experiment [3] and in experiment [4] was “inactive” throughout.
As to `OC[C@@H](O)[C@H](O)[C@H](O)[C@@H](O)CO`, the Potency entry in experiment [1], in experiment [2], in experiment [3] and in experiment [4] was “inactive” in each case.
As to `O=c1cc(-c2ccc(O)cc2)oc2cc(O)cc(O)c12`, the Potency entry in experiment [1], in experiment [2], in experiment [3] and in experiment [4] was “inactive” each time.
For the compound `C/C(Cl)=C/CCl`, the Potency entry in experiment [1], in experiment [2], in experiment [3] and in experiment [4] was “inactive” throughout.
With `CC(C)(C)c1nnc(NS(=O)(=O)c2ccccc2)s1`, the Potency result in experiment [1], in experiment [2], in experiment [3] and in experiment [4] was “inactive” each time.
As to `C=C(C)OC(C)=O`, the Potency entry in experiment [1], in experiment [2] and in experiment [4] was “inactive” each time. Further, in experiment [3], the Potency is 32.7 µM (active) and inactive.
With `O=C[C@H](O)[C@H](O)[C@H](O)CO`, the Potency entry in experiment [1], in experiment [2], in experiment [3] and in experiment [4] was “inactive” throughout.
Regarding `CC(=O)CC(=O)N(C)C`, the Potency result in experiment [1], in experiment [2], in experiment [3] and in experiment [4] was “inactive” in each case.
For the compound `CC12CCC(CC1)C(C)(C)O2`, the Potency result in experiment [1], in experiment [2], in experiment [3] and in experiment [4] was “inactive” throughout.
Turning to `CCCCCC[C@@H](O)C/C=C\CCCCCCCC(=O)OCC(O)CO` (stereo not given in full), the Potency result in experiment [1], in experiment [2], in experiment [3] and in experiment [4] was “inactive” throughout.
For `CC(C)(C)CC(=O)OCC(=O)[C@@]1(O)CC[C@H]2[C@@H]3CCC4=CC(=O)C=C[C@]4(C)[C@H]3[C@@H](O)C[C@@]21C`, the Potency entry in experiment [1], in experiment [2], in experiment [3] and in experiment [4] was “inactive” in each case.
For the compound `COc1ccc(C(=O)c2cccc(O)c2)c(OC)c1`, the Potency entry in experiment [1], in experiment [2], in experiment [3] and in experiment [4] was “inactive” in each case.
As to `CC(=O)OC(C)c1ccccc1` (stereo not given), the Potency entry in experiment [1], in experiment [2], in experiment [3] and in experiment [4] was “inactive” throughout.
`Cc1cc(Br)ccc1NC(=O)CCl`: the Potency entry in experiment [1], in experiment [2], in experiment [3] and in experiment [4] was “inactive” in each case.
Take `C=C(C)C(=O)OCC(C)C`: the Potency entry in experiment [1], in experiment [2], in experiment [3] and in experiment [4] was “inactive” each time.
Turning to `CC(C)(CC(=O)O)C(=O)O`, the Potency entry in experiment [1], in experiment [2], in experiment [3] and in experiment [4] was “inactive” in each case.
Turning to `N[C@@H](Cc1cc(I)c(O)c(I)c1)C(=O)O`, the Potency entry in experiment [1], in experiment [2], in experiment [3] and in experiment [4] was “inactive” each time.
Turning to `C/C(=C\c1ccc(C(=O)O)cc1)c1ccc2c(c1)C(C)(C)CCC2(C)C`, the Potency result in experiment [1], in experiment [2], in experiment [3] and in experiment [4] was “inactive” in each case.
With `Nc1nc(-c2ccc([N+](=O)[O-])cc2)cs1`, the Potency result in experiment [1], in experiment [2], in experiment [3] and in experiment [4] was “inactive” in each case.
For the compound `OC[C@H]1O[C@@H](Oc2ccc(O)cc2)[C@H](O)[C@@H](O)[C@@H]1O`, the Potency result in experiment [1], in experiment [2], in experiment [3] and in experiment [4] was “inactive” in each case.
Take `S=c1nccc[nH]1`: the Potency entry in experiment [1], in experiment [2], in experiment [3] and in experiment [4] was “inactive” throughout.
Turning to `Cc1ccc(C)c(S(=O)(=O)O)c1`, the Potency entry in experiment [1], in experiment [2], in experiment [3] and in experiment [4] was “inactive” each time.
On to `NC(=O)c1ncn([C@@H]2O[C@H](CO)[C@@H](O)[C@H]2O)n1`, for which the Potency result in experiment [1], in experiment [2], in experiment [3] and in experiment [4] was “inactive” throughout.
Turning to `OCC1CC=CCC1` (stereo not given), the Potency result in experiment [1], in experiment [2], in experiment [3] and in experiment [4] was “inactive” each time.
For the compound `Cc1ccccc1C(N)=O`, the Potency result in experiment [1], in experiment [2], in experiment [3] and in experiment [4] was “inactive” each time.
Turning to `Cc1oc(C)c(C(=O)Nc2ccccc2)c1C`, the Potency result in experiment [1], in experiment [2], in experiment [3] and in experiment [4] was “inactive” in each case.
For `CC(N)=O`, the Potency result in experiment [1], in experiment [2], in experiment [3] and in experiment [4] was “inactive” in each case.
For the compound `Cc1cc(=O)[nH]c(C(C)C)n1`, the Potency result in experiment [1], in experiment [2], in experiment [3] and in experiment [4] was “inactive” throughout.
In the case of `O=C(O)CCSCCC(=O)O`, the Potency entry in experiment [1], in experiment [2], in experiment [3] and in experiment [4] was “inactive” throughout.
For `O[Si](c1ccccc1)(c1ccccc1)c1ccccc1`, the Potency result in experiment [1], in experiment [2], in experiment [3] and in experiment [4] was “inactive” each time.
Turning to `Nc1ccc(S(=O)(=O)Nc2ccnn2-c2ccccc2)cc1`, the activity, negative = inhibition in experiment [1] is -0.528% [at 23.6 µM] (inactive). In addition, the values for the activity change, negative = inhibition in experiment [2], in experiment [3] and in experiment [4] were -0.415% [at 23.6 µM] (inactive), 5.71% [at 23.8 µM] (inactive) and -0.674% [at 23.6 µM] (inactive), respectively.
With `COc1ccc(N)c(OC)c1`, the Potency entry in experiment [1], in experiment [2], in experiment [3] and in experiment [4] was “inactive” each time.
For `COc1ccc2c(c1)c(CC(=O)OC/C=C(\C)CC/C=C(\C)CCC=C(C)C)c(C)n2C(=O)c1ccc(Cl)cc1`, the Potency result in experiment [1], in experiment [2], in experiment [3] and in experiment [4] was “inactive” each time.
As for `c1ccc(CSCc2ccccc2)cc1`, the Potency entry in experiment [1], in experiment [2], in experiment [3] and in experiment [4] was “inactive” each time.
Turning to `CC/C=C\CCCCCO`, the Potency entry in experiment [1], in experiment [2], in experiment [3] and in experiment [4] was “inactive” in each case.
`CCN=c1cc2oc3cc(NCC)c(C)cc3c(-c3ccccc3C(=O)OCC)c-2cc1C`: the Potency is 6.31 µM (active) and 8.94 µM (active) in experiment [1]; 17.8 µM (active) in experiment [2]; 79.4 µM (active) and 63.3 µM (active) in experiment [4]. For the same compound, in experiment [3], the Potency result is “inactive”.
Take `CC(C)(C)C(=O)C(Oc1ccc(Cl)cc1)n1ccnc1` (stereo not given): the Potency result in experiment [1], in experiment [2], in experiment [3] and in experiment [4] was “inactive” each time.
With `CN1CCC[C@@H]1c1cccnc1`, the Potency entry in experiment [1], in experiment [2], in experiment [3] and in experiment [4] was “inactive” each time.
On to `CC(=O)Nc1ccc(CC(=O)O)cc1`, for which the Potency result in experiment [1], in experiment [2], in experiment [3] and in experiment [4] was “inactive” in each case.
Turning to `CC(CC(C)(C)C)CC(C)(C)CC(C)(C)C` (stereo not given), the Potency result in experiment [1], in experiment [2], in experiment [3] and in experiment [4] was “inactive” throughout.
`CCCCCC/C=C/CCCCCCCC(=O)O`: the Potency result in experiment [1], in experiment [2], in experiment [3] and in experiment [4] was “inactive” each time.
As to `O=C1C(c2[nH]c3ccc(S(=O)(=O)O)cc3c2O)=Nc2ccc(S(=O)(=O)O)cc21`, the Potency result in experiment [1], in experiment [2], in experiment [3] and in experiment [4] was “inactive” throughout.
With `O=NN(CCCl)C(=O)NC1CCCCC1`, the Potency entry in experiment [1], in experiment [2], in experiment [3] and in experiment [4] was “inactive” in each case.
As for `CC(C)OP(=O)(CP(=O)(OC(C)C)OC(C)C)OC(C)C`, the Potency entry in experiment [1], in experiment [2], in experiment [3] and in experiment [4] was “inactive” each time.
Take `CC(CCC(=O)O)(c1ccc(O)cc1)c1ccc(O)cc1`: the Potency entry in experiment [1], in experiment [2], in experiment [3] and in experiment [4] was “inactive” throughout.
In the case of `CCc1oc2ccccc2c1C(=O)c1cc(I)c(O)c(I)c1`, the Potency entry in experiment [1], in experiment [2], in experiment [3] and in experiment [4] was “inactive” each time.
`O=C(O)CCCCCCC(=O)O`: the Potency result in experiment [1], in experiment [2], in experiment [3] and in experiment [4] was “inactive” throughout.
Consider `C#CC(C)(O)CC(C)C` (stereo not given), for which the Potency entry in experiment [1], in experiment [2], in experiment [3] and in experiment [4] was “inactive” each time.
On to `CC(C)OC(=O)C(O)(CC(=O)O)CC(=O)O`, for which the Potency result in experiment [1], in experiment [2], in experiment [3] and in experiment [4] was “inactive” each time.
On to `CC#N`, for which the Potency entry in experiment [1], in experiment [2], in experiment [3] and in experiment [4] was “inactive” in each case.
Take `c1ccc(CCc2ccccc2)cc1`: the Potency entry in experiment [1], in experiment [2], in experiment [3] and in experiment [4] was “inactive” throughout.
In the case of `C=Cc1ccc(C(C)(C)C)cc1`, the Potency result in experiment [1], in experiment [2], in experiment [3] and in experiment [4] was “inactive” throughout.
As for `C#CC(C)N(C)C(=O)Nc1ccc(Cl)cc1` (stereo not given), the Potency result in experiment [1], in experiment [2], in experiment [3] and in experiment [4] was “inactive” each time.
As for `O=C(CCNNC(=O)c1ccncc1)NCc1ccccc1`, the Potency entry in experiment [1], in experiment [2], in experiment [3] and in experiment [4] was “inactive” each time.
Regarding `O=C(O)CCCCCCCC(=O)O`, the Potency result in experiment [1], in experiment [2], in experiment [3] and in experiment [4] was “inactive” throughout.
With `CC(C)(C)OC(=O)c1cccc(N)c1`, the Potency entry in experiment [1], in experiment [2], in experiment [3] and in experiment [4] was “inactive” in each case.
For `CCOCCn1c(N2CCCN(C)CC2)nc2ccccc21`, the Potency result in experiment [1], in experiment [2], in experiment [3] and in experiment [4] was “inactive” each time.
For `CCOc1cc(NC(C)=O)ccc1C(=O)OC`, the Potency entry in experiment [1], in experiment [2], in experiment [3] and in experiment [4] was “inactive” in each case.
`OC[C@H]1O[C@@H](n2cnc3c(=S)nc[nH]c32)[C@H](O)[C@@H]1O`: the Potency entry in experiment [1], in experiment [2], in experiment [3] and in experiment [4] was “inactive” each time.
Regarding `CCOC(=O)[C@H](CCc1ccccc1)N[C@@H](C)C(=O)N1Cc2ccccc2C[C@H]1C(=O)O`, the Potency entry in experiment [1], in experiment [2], in experiment [3] and in experiment [4] was “inactive” each time.

These data come from PubChem BioAssay (Tox21).
